The source made the active and inactive calls. A call without a number means that no potency is given here. The call rests on the fitted dose curve; in most records, active means well fitted inhibition curve with a large enough effect; inconclusive means small, poorly fitted or top-dose-only effect; inactive means no such curve, though single readings can be large or run the other way.
target: Pyruvate kinase (Leishmania mexicana) (UniProt Q27686); experiment: qHTS Validation Assay for Inhibitors of Leishmania Mexicana Pyruvate Kinase (AID 945); details: purified L. mexicana pyruvate kinase, enzyme activity, E451W mutant enzyme; series mostly up to 57.5 µM
Summary of the method: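 An endpoint luciferase assay: 0.2 nM LmPYK E451W turns over 0.5 mM PEP with 0.1 mM ADP for 1 h at room temperature, pH 7.2, before PKLight addition. Values are normalized to DMSO-only wells.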
Potency means the concentration at half of the fitted maximal effect.

Chain of Pyruvate kinase (Leishmania mexicana) (Q27686 2-499 E452W): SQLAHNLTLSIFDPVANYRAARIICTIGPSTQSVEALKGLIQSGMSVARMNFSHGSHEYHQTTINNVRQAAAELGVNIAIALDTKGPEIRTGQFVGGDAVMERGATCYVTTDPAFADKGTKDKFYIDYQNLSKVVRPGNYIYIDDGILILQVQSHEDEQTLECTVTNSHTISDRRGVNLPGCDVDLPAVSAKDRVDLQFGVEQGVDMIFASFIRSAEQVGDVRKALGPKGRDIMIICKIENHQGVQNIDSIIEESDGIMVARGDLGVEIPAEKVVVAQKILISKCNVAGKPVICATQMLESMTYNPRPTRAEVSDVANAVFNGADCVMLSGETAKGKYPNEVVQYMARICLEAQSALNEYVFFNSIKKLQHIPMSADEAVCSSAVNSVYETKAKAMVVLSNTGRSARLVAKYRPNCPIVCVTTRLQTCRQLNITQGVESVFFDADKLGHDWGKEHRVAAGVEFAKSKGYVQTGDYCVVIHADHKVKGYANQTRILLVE

SMILES | Potency
NC(=O)C(=O)O | inactive
NC[C@@H]1O[C@H](C23CC4CC(CC(C4)C2)C3)Cc2c1ccc(O)c2O | inactive
O=C(Nc1cccc(C(=O)Nc2ccc(S(=O)(=O)O)c3cc(S(=O)(=O)O)cc(S(=O)(=O)O)c23)c1)Nc1cccc(C(=O)Nc2ccc(S(=O)(=O)O)c3cc(S(=O)(=O)O)cc(S(=O)(=O)O)c23)c1 | inactive
CN1CCc2cc(NC(=O)Nc3cccnc3)ccc21 | 20 µM (active)
Cn1c(=O)c2[nH]c(-c3ccccc3)nc2n(C)c1=O | inactive
CC(C)Cc1ccc([C@H](C)C(=O)O)cc1 | inactive
COc1ccc(/C=C/C(=O)Nc2ccccc2C(=O)O)cc1OC | 12.6 µM (active)
CC(C)NC[C@H](O)COc1cccc2[nH]ccc12 | inactive
